What all share (assay): Euclidean distance of Cell Painting phenotypic profile (signed KS, 77 features) to DMSO centroid (dimensionless distance); 5 or 10 uM (library dependent); higher = stronger phenotypic change vs DMSO (phenoactivity)
Common to all, as to conditions: 48 h

In one experiment the test system is 786-O. The essentials: (§1)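 Phenoactivity is computed as Euclidean distance to the median vehicle profile. The profiles, drawn from 77 Harmony features scored as signed Kolmogorov-Smirnov statistics versus same-plate vehicle wells, were corrected for plate position, correlation-weighted and replicate-averaged at the top dose. Stained cells were imaged confocally at 20X (9 fields/well) after 48 h with library compounds at 10 or 5 uM, 0.1% DMSO final, in five cancer lines and a healthy fibroblast line.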

The next experiment relates to A549. Put shortly: as §1
The next experiment concerns DU145. The essentials: as §1
The next experiment relates to FB. Put shortly:
as §1

Another experiment deals with HEPG2. The essentials: as §1
Another experiment has as its system OVCAR4. Put shortly: as §1

Structures are written as SMILES. Structures can show the parent of a compound that is named as a salt.

For the compound `CC12CC3CC(C)(C1)CC(N)(C3)C2` [Memantine HCl], the Euclidean distance with 786-O was found to be 1.1; in the experiment on A549 it was 0.654; in the experiment with DU145 it was 1.66; with FB, 1.03; with HEPG2 it was 1.95; with OVCAR4, 1.51.
Take `CCCNS(=O)(=O)Nc1ncnc(OCCOc2ncc(Br)cn2)c1-c1ccc(Br)cc1` [Macitentan]: the Euclidean distance in the experiment with 786-O was determined as 1.36; in the experiment on A549, 0.708; in the experiment on DU145 it was 0.918; with FB, 0.878; in the experiment on HEPG2, 0.806; in the experiment on OVCAR4, 0.809.
For `Cc1ccc(F)c(NC(=O)Nc2ccc(-c3cccc4[nH]nc(N)c34)cc2)c1` [Linifanib (ABT-869)], the Euclidean distance came to 1.23 in the experiment with 786-O; 2.53 with A549; 1.64 with DU145; 1.81 in the experiment with FB; 4.87 in the experiment with HEPG2; 1.29 with OVCAR4.
As to `N[C@@H](Cc1c[nH]c2ccccc12)C(=O)O` [L-Tryptophan], the Euclidean distance is 0.689 with 786-O; 1.11 in the experiment with A549; 0.644 with DU145; 0.569 in the experiment with FB; 0.851 in the experiment with HEPG2; 1.36 in the experiment on OVCAR4.
As for `COC(=O)C1=C(C)NC(C)=C(C(=O)OCCN(C)Cc2ccccc2)C1c1cccc([N+](=O)[O-])c1` (stereo not drawn) [Nicardipine HCl], the Euclidean distance was 1.27 in the experiment with 786-O; 1.28 with A549; 0.897 with DU145; 0.903 in the experiment with FB; 1.24 in the experiment with HEPG2; 1.31 in the experiment with OVCAR4.
Take `Nc1nc(Nc2ccc(S(N)(=O)=O)cc2)nn1C(=O)c1c(F)cccc1F`: the Euclidean distance with 786-O worked out at 1.27; in the experiment on A549, 1.64; in the experiment with DU145, 1.5; in the experiment with FB, 0.817; with HEPG2 it was 1.7; in the experiment with OVCAR4, 1.05.
As to `CN1C(=O)CC(c2ccccc2)C1=O` (stereo not drawn) [Phensuximide], the Euclidean distance was determined as 0.788 in the experiment with 786-O; 1.12 with A549; 1.01 in the experiment on DU145; 0.827 with FB; 0.849 in the experiment on HEPG2; 0.954 in the experiment on OVCAR4.
In the case of `COc1cc2c(cc1OC)CC(=O)N(CCCN(C)C[C@H]1Cc3cc(OC)c(OC)cc31)CC2` [Ivabradine HCl], the Euclidean distance with 786-O worked out at 1.05; with A549, 1.49; in the experiment with DU145, 1.14; with FB, 0.867; with HEPG2, 2.1; in the experiment with OVCAR4 it was 0.925.
For `CCc1ccc(/C=C2/SC(=S)NC2=O)cc1`, the Euclidean distance was found to be 0.453 with 786-O; 0.809 in the experiment on A549; 1.03 in the experiment on DU145; 1.15 in the experiment with FB; 0.771 with HEPG2; 0.723 in the experiment on OVCAR4.
For the compound `COc1cc(C[C@H]2C(=O)OC[C@@H]2Cc2ccc(OC)c(OC)c2)ccc1O` [(-)-Arctigenin], the Euclidean distance in the experiment on 786-O was 1.04; in the experiment with A549, 1.48; in the experiment with DU145, 1.36; in the experiment with FB, 0.929; in the experiment with HEPG2, 2.46; with OVCAR4, 1.29.
As to `COC(=O)N[C@@H](C)CNc1nccc(-c2cn(C(C)C)nc2-c2cc(Cl)cc(NS(C)(=O)=O)c2F)n1`, the Euclidean distance in the experiment with 786-O turned out to be 2.13; in the experiment with A549 it was 1.78; in the experiment with DU145 it was 1.47; in the experiment on FB it was 2.67; in the experiment on HEPG2, 3.02; in the experiment with OVCAR4 it was 1.86.
On to `NCc1ccccc1CC(=O)N[C@@H]1C(=O)N2C(C(=O)O)=C(CSc3nnnn3CC(=O)O)CS[C@H]12` [Ceforanide], for which the Euclidean distance in the experiment on 786-O was 0.783; in the experiment on A549 it was 0.791; in the experiment with DU145, 1.07; with FB, 1.16; in the experiment on HEPG2, 0.834; in the experiment with OVCAR4, 1.64.
Consider `OCc1ccccc1O[C@@H]1O[C@H](CO)[C@@H](O)[C@H](O)[C@H]1O` [Salicin], for which the Euclidean distance worked out at 1.17 with 786-O; 0.655 in the experiment on A549; 0.503 in the experiment on DU145; 0.638 in the experiment on FB; 0.419 with HEPG2; 1.21 in the experiment with OVCAR4.
On to `CC(=O)Nc1ncc([N+](=O)[O-])s1` [Nithiamide], for which the Euclidean distance in the experiment on 786-O worked out at 0.999; in the experiment with A549 it was 0.607; in the experiment with DU145, 0.822; in the experiment on FB, 0.606; in the experiment with HEPG2 it was 2.08; with OVCAR4 it was 0.885.
In the case of `Cc1c(F)cccc1NC(=O)Nc1ccc(Cl)c(S(=O)(=O)[C@H]2CCCNC2)c1O`, the Euclidean distance in the experiment with 786-O amounted to 1.18; with A549, 0.479; in the experiment with DU145 it was 0.758; in the experiment on FB, 1.15; with HEPG2, 0.926; with OVCAR4 it was 1.49.
On to `CNC(=C[N+](=O)[O-])NCCSCc1csc(CN(C)C)n1` [Nizatidine], for which the Euclidean distance amounted to 1.68 with 786-O; 1.53 in the experiment with A549; 2.02 in the experiment with DU145; 0.759 with FB; 1.7 in the experiment with HEPG2; 1.18 in the experiment on OVCAR4.
`O=C(/C=C/c1ccc(O)c(O)c1)c1ccc(O)cc1O` [Butein]: the Euclidean distance with 786-O was found to be 1.56; in the experiment on A549, 1.3; in the experiment on DU145 it was 1.12; with FB, 1.51; with HEPG2, 1.5; with OVCAR4, 1.12.
In the case of `C[C@@H]1C[C@H]2[C@@H]3C[C@H](F)C4=CC(=O)C=C[C@]4(C)[C@@]3(F)[C@@H](O)C[C@]2(C)[C@@]1(O)C(=O)CO` [Flumethasone], the Euclidean distance in the experiment with 786-O came to 1.24; in the experiment with A549, 2.47; in the experiment on DU145, 2.17; with FB it was 2.26; in the experiment with HEPG2 it was 0.627; in the experiment on OVCAR4, 1.97.
